Assay outcomes as filed in PubChem BioAssay.
The list is not random: actives were taken first. Their share in the collection is about 9%.
BAZ2B inh: BAZ2B (human) inhibition. AlphaScreen BAZ2B-H3K14Ac peptide displacement. Potency, µM (highest dose often 114 µM), for the others: top-dose activity change, negative = inhibition, actives largely listed as inhibitors. 360,000 tested, 4.4% active; further: on the % scale 0 is the no-effect control and ±100 the full control effect; nearly all actives have a fitted effect of over 60% in size
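AlphaScreen displacement of biotin-H3(5-23)K14Ac peptide (50 nM final) from BAZ2B (50 nM final) in PBS pH 7.4, 0.01% Tween-20; complex preformed 30 min RT, then compounds (top 110 uM) 30 min RT, beads 20 min dark.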
ALOX12 inh: ALOX12 (human) lipoxygenase inhibition; P18054; purified 12hLO, xylenol orange hydroperoxide absorbance; Potency, µM (doses to about 108 µM), for the others: at the highest dose activity change, negative = inhibition, usual class: inhibitors; 580,000 tested, 1.1% active; AID 1671190; further: on the % scale 0 is the no-effect control and ±100 the full control effect
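Purified human 12hLO at 150 nM in 25 mM Hepes, 0.01% Triton X-100, pH 7.0, preincubated 15 min at room temperature with compound. Reaction started with 40 uM arachidonic acid, 30 min at room temperature. Hydroperoxide measured by Fe-xylenol orange, 573/405 nm absorbance ratio.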
HP1b chromo inh: HP1-beta chromodomain-methylated histone interaction inhibition | P83916 | AID 540317 | Potency, µM (series often up to 114 µM), for inactives: top-dose activity change, negative = inhibition, most hits filed as inhibitors | AlphaScreen HP1-beta / biotin-H3K9me3 peptide binding | 390,000 tested, 0.56% active; further: nearly all actives have a fitted effect of over 70% in size
Target sequence (P83916 whole entry, looked up): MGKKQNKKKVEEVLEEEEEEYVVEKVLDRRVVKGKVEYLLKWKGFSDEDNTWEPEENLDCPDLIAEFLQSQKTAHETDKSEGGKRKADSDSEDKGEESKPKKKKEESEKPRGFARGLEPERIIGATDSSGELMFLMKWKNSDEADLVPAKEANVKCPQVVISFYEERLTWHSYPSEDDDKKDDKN
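Compound inhibition of the preformed complex between 50 nM HP1-beta and 50 nM biotinylated H3K9me3 peptide was read by AlphaScreen. Buffer was PBS pH 7.4 with 0.01% Tween-20. Incubations ran 30 min at room temperature, with 10 ug/mL donor/acceptor beads.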
JMJD2A Tudor: blocks the human JMJD2A Tudor domain | 390,000 tested, 4.4% active | Potency, µM (highest dose often 114 µM), inactives show at the highest dose activity change, negative = inhibition, hits mostly inhibitors | AlphaScreen JMJD2A-Tudor / H3K4me3 peptide binding; further: on the % scale 0 is the no-effect control and ±100 the full control effect; nearly all actives have a fitted effect of over 50% in size
G9a block: inhibitors of human histone lysine methyltransferase G9a | Q96KQ7 | G9a H3K9 monomethylation, AlphaScreen, 2 h | Potency, µM (doses to about 102 µM), inactives show at the highest dose activity, negative = inhibition, usual class: inhibitors | 350,000 tested, 8.8% active | AID 504332; further: on the % scale 0 is the no-effect control and ±100 the full control effect; nearly all actives have a fitted effect of over 75% in size
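Readings reflect AlphaScreen signal from monomethyl-H3K9 antibody detection. HMT at 20 nM; substrate b-H3K9 500 nM; cofactor SAM 20 uM; 2 h RT reaction; compounds tested as titrations in qHTS with 15 min preincubation.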
PLK1 PBD block: blocks phosphopeptide binding to human PLK1 polo-box domain; P53350; Potency, µM, inactives show max response, negative = inhibition, hits mostly inhibitors; Plk1 PBD binding of FITC phosphopeptide, fluorescence polarization; 360,000 tested, 2.8% active; further: series mostly up to about 57 µM; on the % scale 0 is the no-effect control and ±100 the full control effect; nearly all actives have a fitted effect of over 65% in size
Target sequence (P53350 whole entry, looked up, the tested form may be a part): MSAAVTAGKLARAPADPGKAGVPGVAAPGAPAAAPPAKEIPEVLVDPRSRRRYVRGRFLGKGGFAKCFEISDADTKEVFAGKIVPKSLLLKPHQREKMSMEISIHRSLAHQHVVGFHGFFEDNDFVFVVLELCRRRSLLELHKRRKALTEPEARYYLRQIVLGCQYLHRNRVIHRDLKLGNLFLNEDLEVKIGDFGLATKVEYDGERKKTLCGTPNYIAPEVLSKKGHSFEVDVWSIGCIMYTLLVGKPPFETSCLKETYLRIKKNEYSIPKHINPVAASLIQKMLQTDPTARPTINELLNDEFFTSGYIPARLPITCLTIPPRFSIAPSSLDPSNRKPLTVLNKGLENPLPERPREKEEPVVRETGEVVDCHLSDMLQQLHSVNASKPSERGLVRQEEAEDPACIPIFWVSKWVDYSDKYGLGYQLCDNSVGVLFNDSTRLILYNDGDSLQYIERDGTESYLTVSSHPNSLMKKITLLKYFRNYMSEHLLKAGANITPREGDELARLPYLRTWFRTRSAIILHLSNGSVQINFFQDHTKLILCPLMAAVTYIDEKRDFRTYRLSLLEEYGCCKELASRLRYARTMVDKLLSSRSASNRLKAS
Active calls of the source: *; ? = inconclusive; nt = no result shown; ! = not active in a repeat; [ ] = another dose, or the depositor's remark. The call rests on the fitted dose curve; in most records, active means well fitted curve in the direction sought with a large enough effect; inconclusive means small, poorly fitted or top-dose-only effect, or another doubt; inactive means no such curve, though single readings can be large; an effect the other way counts as inactive or inconclusive. Potency means the concentration at half of the fitted maximal effect.

SMILES	BAZ2B inh	ALOX12 inh	HP1b chromo inh	JMJD2A Tudor	G9a block	PLK1 PBD block
CCn1c(SCC(=O)Nc2nccs2)nnc1-c1ccc(C)cc1	1.7%	?	21.6%	-20.3%	20.2%[59 µM]	-4.1%
O=C(CCc1ccco1)NCC1CC1	nt	-4.2%	nt	nt	nt	nt
CN1C2CCC1/C(=C/c1cccn1C)C(=O)/C2=C\c1cccn1C	44.7µM*	?	?	44.7µM*	?	122.0%
COc1cccc(C2=NOC(C(=O)Nc3ccc4c(c3)OCO4)C2)c1 (configuration not stated)	-34.8%	-0.6%	30.7%	-13.1%	?	-1.8%
C/C(=N\NC(=O)C1CC1)c1ccc(C)c(C)c1	-9.3%	478.1%	40.2%	-18.5%	?	-6.6%
NC(=S)n1[nH]c(-c2ccc([N+](=O)[O-])cc2)c(N=Nc2ccc(O)cc2)c1=O	50.1µM*	?	?	?	56.2µM*	?
Cc1ccc(-c2c3c(=O)n(C)c(=O)n(C)c3cn2Cc2cccnc2)cc1	11.1%	0.0%	46.7%	-20.2%	7.94µM*	-29.8%
O=C(CSc1ncccn1)N1CCN(C(c2ccccc2)c2ccccc2)CC1	-6.8%	-24.5%	-0.9%	-19.2%	5.62µM*	0.4%
COc1ccc(NC(=S)NNS(=O)(=O)c2ccc3ccccc3c2)c(OC)c1	?	?	?	25.1µM*	nt	29.9µM*
COc1ccc(OC)c(C2C(C#N)=C(N)Oc3c2c(C)nn3-c2cccc(Cl)c2)c1 (configuration not stated)	39.8µM*	?	-37.5%	50.1µM*	39.8µM*	23.8µM*
CCc1cccc(C)c1NS(=O)(=O)Cc1ccccc1	-2.7%	7.1%	15.2%	-7.5%	79.4µM*	-1.6%
Cn1cc(-c2ccc(Cl)cc2)cc1C(=O)O	nt	19.9%	nt	nt	nt	nt
CCOc1ccc(N2CSC3=C(C#N)C(c4ccco4)CC(=O)N3C2)cc1 (configuration not stated)	44.7µM*	?	3.6%	-8.3%	1.78µM*	-7.7%
CC(=O)N1CC2(CCCN2C2COC2)Cc2ccccc21 (configuration not stated)	nt	-2.3%[12.5 µM]	nt	nt	nt	nt
CCOC(=O)C1CCCCN1C(=O)c1c(C)oc2c1CN(Cc1cccc(F)c1)CC2 (configuration not stated)	nt	0.5%	nt	nt	nt	nt
COc1ccc(CNc2ccnc(-c3ccc(C(=O)N(C)C)cc3)n2)c(OC)c1	nt	?	nt	nt	-4.8%[0.501 µM]	nt
CN(C)CCCN(C(=O)c1ccc(S(=O)(=O)N2CCc3ccccc32)cc1)c1nc2c(Cl)cccc2s1	?	?	-13.7%	?	39.8µM*	-19.3%
Cc1ccc(S(=O)(=O)NCCc2ccc(S(N)(=O)=O)cc2)cc1	2.1%	?	54.2%	21.1%	14.1µM*	-10.9%
NS(=O)(=O)c1ccc(-c2ccc(/C=N/NC(=O)c3ccccc3O)o2)cc1	-3.8%	7.6%	38.2%	-12.9%	nt	-8.4%
CCOC(=O)CCCCC(=O)c1[nH]c(=O)[nH]c1CSc1nc(C)cc(C)n1	?	0.0%	26.6%	-28.6%	?	-3.2%
Nc1nc2ccccc2n1C(=O)c1ccccc1	79.4µM*	14.0%	36.4%	-10.7%	nt	2.7%
Cc1cc(C)nc(N/N=C/c2ccccc2)n1	-2.7%	0.7%	38.0%	-3.7%	21.5%[59 µM]	-6.4%
Cc1noc(C)c1CN1CCc2nc(C(=O)NCCOc3ccccc3)oc2CC1	nt	54.4%[176 µM]	nt	nt	nt	nt
COCCn1nnnc1C(c1cccc(OC)c1OC)N1CCN(C(=O)c2ccco2)CC1 (configuration not stated)	-18.2%	-14.5%	28.9%	-9.6%	50.1µM*	3.0%
O=C(O)c1ccc(Cl)c(S(=O)(=O)Nc2ccc(S(=O)(=O)Nc3cccc(Cl)c3)cc2)c1	-33.3%	-23.8%	-1.8%	-5.7%	56.2µM*	-16.7%
SMILES	BAZ2B inh	ALOX12 inh	HP1b chromo inh	JMJD2A Tudor	G9a block	PLK1 PBD block
CCOc1cc(C=NN2CCCCCC2)ccc1O	nt	?	?	50.1µM*	nt	-1.7%
Cc1nc(N)sc1N=Nc1ccccc1C(F)(F)F	28.2µM*	0.0%	35.5µM*	50.1µM*	39.8µM*	-7.0%
Cc1nn(-c2cccc(Cl)c2)c2c1C(c1ccncc1)C(C#N)=C(N)O2 (configuration not stated)	39.8µM*	?	?	79.4µM*	?	?
C=CCN(C(=O)CCC(=O)Nc1cc(C)on1)C(C(=O)NC1CCCC1)c1ccc(CC)cc1 (configuration not stated)	1.9%	?	-5.1%	?	12.3%	26.7µM*
CC1=CC(C)(C)NC(=S)N1c1ccc(C)cc1	-1.7%	-17.5%	27.7%	-11.0%	-9.4%[59 µM]	-1.1%
COc1cc(/C=C2\C(=O)N(c3cccc(C(=O)O)c3)N=C2C)ccc1OCc1ccccc1	nt	?	nt	nt	nt	1.06µM*
CCOC(=O)C1CCCN(Cc2cccc(Cl)c2)C1 (configuration not stated)	?	?	?	2.82µM*	8.91µM*	0.3%
O=C(CN1N=C(c2ccccc2)CCC1=O)NCc1cccs1	-11.3%	-1.4%	18.4%	-6.6%	-6.5%	6.1%
CCN(C(=O)CSc1nnc(C)n1Cc1ccccc1)C1CCS(=O)(=O)C1 (configuration not stated)	-9.1%	?	45.3%	0.8%[11.4 µM]	25.1µM*	-13.7%
COc1cccc(OC)c1C(=O)N1CCN(Cc2ccncc2)CC1	20µM*	?	?	8.91µM*	?	0.3%
Cc1ccccc1-n1c(C)nnc1SCC(=O)NNC(=O)c1ccccc1	-7.7%	-3.5%	24.7%	-9.7%	5.4%[59 µM]	-7.4%
NC(=O)[C@@H]1CCCCNc2c(F)cc([N+](=O)[O-])cc2C(=O)N[C@@H](CCCN=C(N)N)C(=O)NCC(=O)N1	-11.1%	-8.9%	32.7%	-25.4%	-15.6%	-1.7%
O=S1(=O)NC(=NCCc2ccccn2)c2ccccc21	-8.6%	4.6%	22.6%	-9.2%	13.9%	-11.5%
CCn1nnnc1SCC(=O)N1CCc2ccccc21	nt	2.5%	21.0%	-4.8%	nt	-14.8%
O=C(COc1ccc2c3c(c(=O)oc2c1)CCCC3)NCc1ccncc1	-19.1%	0.0%	35.5%	-8.3%	nt	-8.0%
CCN(CC(=O)Nc1ccc(NC(C)=O)cc1)C(=O)c1ccc(S(=O)(=O)N2CCCC2)cc1	nt	-2.4%	31.8%	-5.7%	nt	-7.8%
COc1ccc(NC(=O)c2nn(C3CCS(=O)(=O)C3)c3c2CCCC3)cc1 (configuration not stated)	nt	-0.2%	nt	nt	nt	nt
O=C1C=C(O)c2cccc(O)c2C1=O	?	35.5µM*	11.8%	?	-139.2%[59 µM]	-18.0%
CC(C)(C)C(=O)NCCn1ccc2ccccc21	6.1%	20.2%	24.0%	-15.3%	15.8%[59 µM]	4.7%
COc1ccc(OC)c(CN2CCN(C(=O)c3ccc(F)cc3)CC2)c1	?	?	?	25.1µM*	31.6µM*	-5.0%
CSc1nnc(CNC(=O)c2ccccc2)n1-c1cccc(C)c1	2.5%	5.1%	32.5%	-2.8%	18.0%[59 µM]	0.7%
COC(=O)[C@@H]1[C@@H](C#N)C2(c3ccccc3-c3ccccc32)N(c2ccc(Cl)cc2)N1C#N	?	?	?	17.8µM*	?	?
c1ccc(OCC2CCNCC2)nc1	-20.4%	-2.5%	12.2%	-11.5%	79.4µM*	-8.7%
O=C(N/N=C\c1cccs1)c1cnccn1	nt	-35.9%	nt	nt	nt	nt
